Only some compounds are listed: those with a hit (about 6.6% of all), similar ones and a draw of the others.
Gli-Sufu block: blocks Gli-Sufu signaling in a luciferase reporter. hit rate 0.74% among 340,000. inhibition, % at 5 µM. Sufu-KO-LIGHT fibroblasts, Gli luciferase reporter luminescence;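 active means inhibition above about 55%, limit read from the data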;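 further: 0% = DMSO-treated cells and 100% = wells with medium but no cells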
GRIN3A LBD mod: modulators (binders) of human NR3A ligand-binding domain | hit rate 2.5% among 340,000 | NR3A LBD differential scanning fluorimetry, Tm shift; 0% = protein alone, 100% = glycine-bound protein | Tm shift relative to glycine control, % at 25 µM;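 active means melting temperature shift of at least 10% of the positive control shift, at one fixed dose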
Beta apoptosis: blocks beta cell apoptosis. INS-1E cytokine-induced death, ATP luminescence, 48 h; percent of positive-control rescue, neutral wells zero. protection from apoptosis, % (concentration not given with the values). hit rate 0.8% among 300,000;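 active means Every replicate reaches about 75%, or at least half do and their mean reaches it too, limit read from the data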;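 further: 0% = cytokine-treated negative control wells and 100% = positive control rescue; higher means more ATP so stronger rescue from cytokine killing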
Mdm2 MdmX PPI: human Mdm2/MdmX binding inhibition; hit rate 3% among 330,000; inhibition, % at 8 µM; SaOS-2 split-luciferase Mdm2/MdmX complementation, luminescence; O15151+Q00987;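 active means inhibition of at least 50% at 8 µM in the primary screen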
Target sequence (O15151 whole entry, looked up): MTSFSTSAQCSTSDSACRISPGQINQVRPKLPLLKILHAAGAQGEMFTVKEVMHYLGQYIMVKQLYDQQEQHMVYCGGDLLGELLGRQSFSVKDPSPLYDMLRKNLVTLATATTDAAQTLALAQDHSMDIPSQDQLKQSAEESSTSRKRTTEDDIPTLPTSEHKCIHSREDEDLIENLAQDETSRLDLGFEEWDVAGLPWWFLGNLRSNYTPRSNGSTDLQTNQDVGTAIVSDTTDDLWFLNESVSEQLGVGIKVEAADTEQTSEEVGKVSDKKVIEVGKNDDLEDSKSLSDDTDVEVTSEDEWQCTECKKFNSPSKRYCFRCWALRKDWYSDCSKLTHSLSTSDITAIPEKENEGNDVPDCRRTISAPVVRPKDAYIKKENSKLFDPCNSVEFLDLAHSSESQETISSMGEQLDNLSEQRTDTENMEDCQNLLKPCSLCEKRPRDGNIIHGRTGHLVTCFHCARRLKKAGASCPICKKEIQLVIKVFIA
Target sequence (Q00987 whole entry, looked up): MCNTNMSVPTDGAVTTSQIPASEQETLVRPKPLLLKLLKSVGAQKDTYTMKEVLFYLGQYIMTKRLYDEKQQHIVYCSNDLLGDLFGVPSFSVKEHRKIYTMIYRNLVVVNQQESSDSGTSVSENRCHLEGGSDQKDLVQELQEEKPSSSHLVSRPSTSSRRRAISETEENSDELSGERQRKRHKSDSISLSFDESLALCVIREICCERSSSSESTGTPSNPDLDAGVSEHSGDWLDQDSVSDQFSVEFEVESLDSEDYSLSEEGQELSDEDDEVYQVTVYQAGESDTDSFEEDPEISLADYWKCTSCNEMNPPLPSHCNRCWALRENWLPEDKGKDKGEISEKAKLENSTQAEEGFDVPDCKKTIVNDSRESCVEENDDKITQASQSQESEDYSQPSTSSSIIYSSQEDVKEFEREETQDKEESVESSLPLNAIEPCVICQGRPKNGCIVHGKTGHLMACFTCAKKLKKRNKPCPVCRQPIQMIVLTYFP
CSC inhib: cancer stem cell inhibition; cancer stem cell-like cells viability, luminescence; inhibition, % at 7.5 µM; hit rate 1.1% among 300,000; in the data active means inhibition above about 75%; tested in HMLE shEcad cells
MPTP block: permeability transition pore inhibition | inhibition, % at 10 µM | isolated mouse mitochondria, Ca2+ swelling absorbance, 30 min | hit rate 1.4% among 360,000;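 active means inhibition of 50% or more, scaled per plate between neutral and stimulator controls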;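 further: 0% = DMSO wells given calcium and 100% = 1 mM EGTA wells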
* marks the source's active call; other numbers are inactive results; . = no result given.

SMILES	Gli-Sufu block	GRIN3A LBD mod	Beta apoptosis	Mdm2 MdmX PPI	CSC inhib	MPTP block
O=C(N/N=C/c1ccc(O)cc1)c1cc(-c2ccccc2)nc2ccccc12	-4	13*	9	28	15	1
O=C(Nc1cccc(F)c1)C1CCCN(S(=O)(=O)c2cccc3cccnc23)C1 (stereo unspecified)	-4	5	-1	15	4	-2
O=C(Nc1ccccc1Cl)NC1(C(=O)NCc2cccnc2)CCCCC1	-11	-2	0	13	14	0
Cc1ccc(-c2cc(C(=O)N/N=C/c3c[nH]c4ccccc34)[nH]n2)cc1	-17	27*	.	.	.	1
Cc1cc(Cl)ccc1C(O)c1ncc(-c2cccc(C(F)(F)F)c2)[nH]1 (stereo unspecified)	.	.	.	.	.	10
C/C(=N\NC(=O)c1nnn(-c2nonc2N)c1CN(C)c1ccccc1)c1cccs1	3	11*	-6	-11	0	8
S=c1[nH]nc(Nc2cccc(Cl)c2)s1	-2	0	-1	-24	-12	-3
COc1ccc(-c2nc(Cn3c(SCc4cccc(F)c4)nc4ccncc43)c(C)o2)cc1OC	4	-28	21	19	82*	-1
O=C(Nc1ccc(F)c(Cl)c1)c1cc(C2CCCN(S(=O)(=O)c3cccc4cccnc34)C2)on1 (stereo unspecified)	.	.	.	.	.	1
CC1=NN2C(=N)/C(=C\c3cc(C)n(-c4ccc(C)cc4)c3C)C(=O)N=C2S1	-3	22*	6	-3	-4	9
Cc1nn(-c2ccc(F)cc2)c(Cl)c1C(=O)OC(C)C(=O)N(C)C1CCCCC1 (stereo unspecified)	18	1	-3	15	4	-1
CCCCN(C)CCNC(=O)C(=O)c1c(C)[nH]c2ccccc12	6	1	0	-16	-6	1
Cc1cccc(C)c1NC(=O)CNC(=O)CN1C(=O)NC2(CCc3ccccc32)C1=O (stereo unspecified)	1	0	-2	6	.	-1
Cc1ccc2nc(N(CCCN(C)C)C(=O)CN3C(=O)c4ccccc4C3=O)sc2c1	20	-1	2	7	-12	0
Cc1ccc(NC(=O)CCN2C(=O)C3C4CCC(C4)C3C2=O)cc1Cl (stereo unspecified)	18	18*	-4	21	-6	1
Cc1nc2n(c(=O)c1CCN1CCC(c3noc4cc(F)ccc34)CC1)CCCC2	0	10*	-6	12	17	-2
O=C(NC1CCN(c2ncccn2)CC1)c1ccccc1Cl	8	4	-5	-2	-4	0
CC(C)(O)c1cc2ccc(C#CCCN3C(=O)c4ccccc4C3=O)cc2c(=O)o1	-3	4	0	-12	11	-2
CC1=C(C(=O)N(C)C)CC(CC(=O)NC2CCCC2)C(=O)N1Cc1ccc(F)cc1 (stereo unspecified)	.	.	.	.	.	0
O=C(Nc1ccccc1)Nc1nc(-c2ccc(F)c(F)c2)cs1	-19	28*	6	29	14	28
CC(C)(C)C(=O)Nc1ccc(S(=O)(=O)N2CCC(c3nc4ccccc4[nH]3)CC2)cc1	6	20*	12	5	7	-1
Cc1ccc(CNC(=O)[C@H]2O[C@@H](n3cnc4c(N)ncnc43)[C@H](O)[C@@H]2O)o1	.	.	.	.	.	0
COC(=O)c1ccc(COC(=O)c2ccc(N(C)C)cc2)cc1	-23	2	-4	-36	-2	0
CCOc1ccc(C(=O)Nc2nnc(NC(=S)Nc3ccccc3)s2)cc1	-15	34*	4	24	22	2
CCOC(=O)COc1cc(N)c(Cl)cc1Cl	6	2	.	-10	-3	-1
SMILES	Gli-Sufu block	GRIN3A LBD mod	Beta apoptosis	Mdm2 MdmX PPI	CSC inhib	MPTP block
CC(C)C[C@H]1CNC(=S)N1CC1CCCN1C[C@H](Cc1ccccc1)N1C[C@H](Cc2ccc(O)cc2)N(CC2CCCCCC2)C1=S (stereo partly specified)	-3	29*	.	.	.	-1
CN(Cc1c(C(=O)N/N=C/c2c(F)cccc2Cl)nnn1-c1nonc1N)c1ccccc1	7	14*	-4	-16	-4	-1
O=S(=O)(NCCc1csc(-c2cccnc2)n1)c1cccs1	-10	13*	-2	18	-1	-2
Cc1cc(F)ccc1-c1cc(C(=O)NCc2ccc(C(F)(F)F)cc2)[nH]n1	.	.	.	.	.	29
O=C1ON=C(c2ccccc2)/C1=C/c1ccc(-c2ccccc2[N+](=O)[O-])o1	-3	23*	17	.	54	1
Cc1cc(Cl)ccc1Oc1ccc(C(N)=O)cc1[N+](=O)[O-]	2	2	-2	2	65	1
Cc1nc2ccc(S(=O)(=O)N(C)CC(=O)Nc3ccccc3F)cc2s1	4	-1	-4	16	-4	0
COc1ccccc1NC(=O)Cc1nc(=O)[nH]c(=O)[nH]1	.	.	.	.	.	-1
CCN(CC(=O)Nc1c(F)cccc1F)C(=O)c1cccc(-n2cnnn2)c1	-2	0	.	4	.	-2
C#CCn1c(=NC(=O)c2ccc(S(=O)(=O)N3CCCc4ccccc43)cc2)sc2cc(S(N)(=O)=O)ccc21	5	19*	1	15	.	0
COc1ccc(C(=O)Nc2ccc(NC(=O)c3cnccn3)cn2)cc1	-2	14*	-2	30	9	0
Fc1ccccc1-c1ccc(/C=N/Nc2nc3ccccc3[nH]2)o1	-47	21*	18	-34	16	15
Cc1cc(N)n2ncc(-c3ccc(Cl)cc3)c2n1	-92	8	-5	-2	32	2
CC1(C(=O)NS(=O)(=O)c2cccs2)CCN1C(=O)Cc1ccc(Cl)cc1Cl (stereo unspecified)	.	.	.	.	.	1
O=S(=O)(c1ccccc1Br)N1CCN(c2ncccn2)CC1	-17	-1	-9	9	.	-1
COc1ccc(C)c2sc(N(CCN(C)C)C(=O)c3cccc(N4C(=O)CCC4=O)c3)nc12	-1	3	.	-13	-10	-2
COc1ccc(-c2[nH]ncc2/C=N\NC(=O)c2cccs2)cc1OC	-2	-4	-3	19	0	0
CC1(C(=O)Nc2ccc(Cl)c(C(F)(F)F)c2)Cc2c(-c3ccc(C(N)=O)cc3)ccnc2O1 (stereo unspecified)	.	.	.	.	.	-1
CCOc1ccc(OCCCC(=O)NNC(=O)c2ccncc2)cc1	-14	1	.	23	-9	-1
CC1CCN(S(=O)(=O)c2ccc(NC(=O)C3CCCCC3C(=O)O)cc2)CC1 (stereo unspecified)	-2	11*	.	.	.	-1
CCCCC(NC(=O)CCc1c(C)c2cc3c4c(oc3c(C)c2oc1=O)CCCC4)C(=O)O (stereo unspecified)	2	-5	-2	-10	8	0
C=CCOc1cccc(C(=O)N2CCC(CCC(=O)NC3CC3)CC2)c1	-37	16*	-9	13	14	-1

Bioassay records from PubChem.
